# An excerpt weighted towards active compounds, which were near 4% of everything screened.
# esBAF inh = SWI/SNF esBAF complex inhibition. mouse ES cells, Bmi1-luciferase knock-in reporter, 24 h; 100% = twice the neutral-well signal. reporter increase, % at 12.5 µM. actives 2% (n = 350,000); in the data active = activation above about 40%; inconclusive = no clear call, values can overlap the other calls;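 note: 0% = median of the plate's neutral control wells and 100% = double that signal; a rise in the Bmi1 reporter signal indicates esBAF inhibition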
# TRPM1 prom inh = MITF TRPM1 promoter inhibition in SK-MEL-5 cells. SK-MEL-5 TRPM1 promoter luciferase, 24 h. inhibition, % at 12.5 µM. actives 0.83% (n = 330,000). AID 488899;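 active = mean inhibition across replicates of 60% or more, whatever share of single replicates reaches that level; inconclusive = some that reach 60%, reason not given; inactive = mean inhibition across replicates below 60%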
# Wnt act = activators of Wnt/beta-catenin signaling; actives 1.2% (n = 300,000); activation, % at 9.35 µM; Wnt/beta-catenin reporter cell assay, activator, plate reader; in the data active = activation above about 30%, passing the limit was not always enough; inconclusive = no clear call, values can overlap the other calls;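 note: 0% = neutral control wells and 100% = positive control wells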
# PAX8 inh HTS = PAX8 transcriptional activity inhibition | RMG-I TPO-luciferase reporter, SteadyGlo, 24 h | inhibition, % at 12.6 µM | actives 1.2% (n = 360,000);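 active = mean replicate inhibition at least 60% with every replicate also reaching 60%; inconclusive = only one of the two criteria is met; inactive = mean below 60% and not all replicates reaching 60%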;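 note: luciferase light reporting Pax8 driven TPO promoter activity; plate controls were median of neutral control wells for no effect and mitoxantrone controls for full effect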
# MITF act = MITF TRPM1 promoter activation in melanoma cells. SK-MEL-5 TRPM1-promoter luciferase, 24 h; % of positive control, neutral wells = 0. activation, % at 12.5 µM. actives 0.75% (n = 300,000);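 active = mean activation of at least 80% with every replicate also reaching 80%; inconclusive = mean reaches 80% but some replicate falls short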;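 note: 0% = neutral control wells and 100% = parthenolide positive control wells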
# EWS-Fli block = blocks EWS/Fli oncoprotein-driven transcription; A673 NR0B1-luciferase reporter, viability-normalised; inhibition, % at 12.6 µM; actives 0.67% (n = 350,000); AID 651661;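 active = mean inhibition of at least 50% after viability correction, with every replicate also passing that limit; inconclusive = mean reaches 50% but only one of two replicates passes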;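 note: firefly luciferase signal divided by Alamar Blue viability fluorescence both relative to DMSO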
# The depositor's hits bear a star; ? = inconclusive; nt = no result given.
SMILES,esBAF inh,TRPM1 prom inh,Wnt act,PAX8 inh HTS,MITF act,EWS-Fli block
CCCNC(=O)c1ccc2nc(-c3ccccc3)c(-c3ccccc3)nc2c1,13.9,-1.4,-3.9,nt,5.2,nt
CN1[C@@H]2Cn3c(ccc(-c4cccc(F)c4)c3=O)[C@H]1[C@@H](C(=O)N1CCCCC1)[C@@H]2CO,3.4,nt,nt,-14.3,nt,-6.5
COc1cc(SC)ccc1C(=O)Nc1ncc(C)s1,nt,65.5*,-0.3,84.5*,-63.5,81.1*
CC(=O)c1cnc2c(-c3cccc(Br)c3)cnn2c1C,34.7,-91.1,9.0,-80.6,94.7*,nt
CCCOC1CCCN(C(=O)c2ccc3oc(C(C)C)nc3c2)C1 (stereo not drawn),43.8*,-20.1,-1.5,-48.8,18.6,nt
C[C@@H]1CCCCO[C@@H](CN(C)S(C)(=O)=O)[C@H](C)CN([C@H](C)CO)C(=O)c2cc(NS(=O)(=O)c3cn(C)cn3)ccc2O1,-4.2,nt,nt,nt,nt,3.0
C#CCOCCOCCOCCNc1nc(N2CCN(C(=O)CCCCCCCCCCNC(=O)[C@H](CCCCN)n3cc(CCO)nn3)CC2)nc(N2CCN(C(=O)CCCCCCCCCCNC(=O)[C@@H]([C@H](C)O)n3cc(C)nn3)CC2)n1,-4.2,5.2,nt,nt,-7.2,nt
O=C(C[C@H]1C[C@H]2c3cc(NS(=O)(=O)c4ccc(F)cc4)ccc3O[C@H]2[C@H](CO)O1)NCc1ccc(-c2ccccc2)cc1,-15.5,nt,nt,83.8*,nt,30.8
COc1ccccc1C#Cc1ccc([C@@H]2[C@@H](C#N)N(C(=O)C3CCCCC3)[C@H]2CO)cc1,34.1,nt,nt,88.7*,nt,0.0
O=C(NCCOc1ccc(Cl)cc1)c1ccc2c(c1)OCCO2,39.3,-93.8,19.8,-168.1,97.6*,-68.5
O=C(NN=Cc1ccc(OC(F)F)cc1)c1ccc(NS(=O)(=O)c2cccs2)cc1,30.2,-34.6,50.6*,-70.5,30.4,-22.6
Cn1ccnc1SCC(=O)Nc1ccc(SC(F)F)cc1,82.1*,-109.6,28.1,-149.4,108.7*,-132.1
Cc1cc(Cl)ccc1OCCCC(=O)N1CCOCC1,58.9*,-67.4,?,-65.0,nt,nt
C[C@@H]1CN([C@@H](C)CO)S(=O)(=O)c2ccc(C#Cc3ccccn3)cc2O[C@H]1CN(C)Cc1ccccc1,3.9,nt,nt,nt,nt,18.1
CC(C)CNS(=O)(=O)c1cc(C(=O)OCC(=O)N(C)C2CCS(=O)(=O)C2)c(Cl)cc1Cl (stereo not drawn),-8.7,0.2,53.2*,-8.6,-1.2,-38.9
CC(=O)Nc1cccc(-c2cn3ccc(C)cc3n2)c1,nt,-24.7,nt,-180.0,25.1,-113.0
O=S(=O)(N[C@H]1CC[C@@H](CCn2cc(-c3cccc(F)c3)nn2)O[C@@H]1CO)c1ccc(F)cc1,-2.4,nt,nt,nt,nt,7.7
C[C@@H]1CN([C@H](C)CO)S(=O)(=O)c2ccc(C#CC3CCCC3)cc2O[C@H]1CN(C)C(=O)C1CC1,-0.8,nt,nt,nt,nt,15.9
N#Cc1cccc(-c2ccc(C3[C@H]4CNC[C@@H]3N4C(=O)Nc3ccccc3F)cc2)c1 (stereo partly drawn),nt,nt,nt,0.4,nt,2.2
O=C(c1ccco1)N1CCN(S(=O)(=O)Cc2ccc(Cl)cc2)CC1,nt,-5.8,41.5*,nt,3.5,nt
COCCNC(=O)c1ccc(-c2cn[nH]c2)c2ccoc12,-6.7,nt,0.2,-10.8,nt,-9.2
CCN(c1ccccc1)c1ncnc2c1cnn2-c1ccccc1,75.8*,nt,10.4,-163.5,nt,-100.9
CCCC#Cc1ccc([C@@H]2[C@H](C#N)N(S(=O)(=O)c3cccc(F)c3)[C@H]2CO)cc1,-0.8,nt,nt,83.1*,nt,20.3
C[C@H](CO)N1C[C@H](C)[C@H](CN(C)C)Oc2ccc(NS(=O)(=O)c3cccs3)cc2C1=O,1.6,nt,nt,-0.4,nt,-3.3
C[C@@H]1CCCCO[C@H](CN(C)Cc2ccc(Cl)c(Cl)c2)[C@H](C)CN([C@@H](C)CO)C(=O)c2cc(NS(=O)(=O)c3ccc(F)cc3)ccc2O1,nt,nt,nt,57.3,nt,-5.9
SMILES,esBAF inh,TRPM1 prom inh,Wnt act,PAX8 inh HTS,MITF act,EWS-Fli block
Cc1ccc(S(=O)(=O)Nc2ccc3c(c2)C(=O)N([C@H](C)CO)C[C@H](C)[C@H](CN(C)S(=O)(=O)c2cn(C)cn2)OCCCC[C@@H](C)O3)cc1,2.8,nt,nt,-20.7,nt,-5.4
O=C(Nc1ccc2c(c1)OCCO2)c1cncc(Br)c1,3.8,-20.7,40.9*,-126.2,nt,nt
O=C(Nc1ccc2c(c1)CCC2)c1ccccc1F,nt,-30.5,30.1*,-67.6,33.5,nt
COc1cccc(C(=O)Nc2ccc(NC(=O)C3CC3)cn2)c1,nt,-99.5,23.8,-144.2,101.5*,nt
Cc1ccc2cc(CN(CC3CCCO3)S(=O)(=O)c3ccccc3)c3nnnn3c2c1 (stereo not drawn),7.6,-6.0,1.0,nt,2.2,nt
N/C(=N\OC(=O)c1cccc(F)c1)c1ccccn1,-58.4,-15.8,6.6,19.8,17.2,29.1
O=C(/C=C/c1ccco1)NC(=S)Nc1cccc(-c2nc3ccccc3s2)c1,-8.5,-0.5,-1.8,nt,-0.5,nt
Nc1ccc2c(c1)Cc1c(F)cccc1-2,57.2*,-67.8,nt,nt,65.3,nt
O=C(NCc1cccnc1)c1c[nH]c2cc3c(cc2c1=O)OCCO3,62.0*,2.5,nt,nt,nt,nt
Cc1ccc(-c2noc(C3CCCCC3)n2)cc1,nt,-164.8,nt,nt,166.8*,nt
O=C(C1CCOCC1)N1CC(=O)N2[C@H](CO)[C@H](c3ccc(C#Cc4cccc(F)c4)cc3)[C@@H]2C1,nt,nt,nt,-3.6,nt,1.6
O=C1OC(c2ccccc2)=C/C1=C/c1cccs1,25.8*,-3.0,2.9,-21.1,7.1,-3.4
C[C@@H]1CCCCO[C@H](CN(C)Cc2ccc(C(F)(F)F)cc2)[C@H](C)CN([C@@H](C)CO)C(=O)c2cc(NS(=O)(=O)c3ccc(Cl)cc3)ccc2O1,-4.5,nt,nt,104.7*,nt,27.0
O=C(C[C@@H]1CC[C@H]2[C@@H](COC[C@@H](O)CN2S(=O)(=O)c2ccc(Cl)cc2)O1)N[C@H]1CCN(Cc2ccccc2)C1,-2.8,nt,nt,-0.3,nt,4.2
CCOc1ccc2nc(N3CCCC(C(=O)NCCCN4CC(C)CC(C)C4)C3)sc2c1 (stereo not drawn),-0.6,35.1,7.2,-19.9,-35.2,nt
CCOc1ccccc1CN1CCC(CO)(CCOc2ccccc2)CC1,nt,-8.0,-2.6,22.2,4.7,11.9
NC1=NC[C@@H](CC2CCCCC2)N1CCc1cc(C(F)(F)F)cc(C(F)(F)F)c1,-86.0,99.4*,nt,nt,-98.6,nt
Cc1nn(C)c(C)c1C(C)NC(=O)c1cc(COc2ccc(F)c(F)c2)on1 (stereo not drawn),50.7*,-56.1,1.1,-86.2,56.1,nt
NC(=O)NCCC1=CCCCC1,0.2,9.3,-4.8,nt,nt,nt

# High-throughput results as filed in PubChem BioAssay.
